{"source": "PubChem BioAssay (Tox21)", "note": "Unmarked numbers belong to inactive results. Active and inactive are the calls of the source. Calls come from the whole dose curve; as a rule, active = well fitted curve in the direction sought with a large enough effect in the repeat runs; inconclusive = weak or mixed curves; inactive = flat fitted curve, though single readings scatter. % is set by controls: 0 for no effect and ±100 for the full control effect.", "data": [{"assay": "qHTS assay to test for compound auto fluorescence at 535 nm (green) in HEK293 cells (AID 720680)", "settings": "green autofluorescence 485/535 nm; series mostly up to 91.3 µM; fluorescence, % of fluorescein: at the top concentration", "excerpt": "U.S. Tox21 Program National Center for Advancing Translational Sciences [NCATS] NIH Chemical Genomics Center [NCGC] U.S. Environmental Protection Agency [EPA] National Institutes of Environmental Health Sciences [NIEHS] National Toxicology Program [NTP] U.S. Food and Drug Administration [FDA] Tox21 Assay Overview: Compound auto fluorescence often interferes with screening of the compound library against various biological targets and signaling pathways. Some of these compounds may have fluorophoric properties. Such properties may interfere with the assay outputs resulting in false positives and/or negatives. To decrease such complications and ensure the compound activities are relevant in terms of biological response, the Tox21 10K compound library was screened for auto fluorescence. From the fluorophores used as reporter signals in our screening assays, the auto fluorescence equivalencies of compounds against three fluorophores have been evaluated: Triamterene, Fluorescein and Rose Bengal sodium for blue, green and red fluorescence, respectively. The fluorescence intensities were measured using Excitation/Emission wavelengths at 405/460nm, 485/535nm and 540/590nm for blue, green and red labels, respectively. This assay includes the green fluorescence data.\nTox21 Assay Protocol Summary: 2,000 HEK293 cells in 5 uL of culture medium containing 10% dialyzed FBS per well were dispensed into black wall/clear bottom 1536-well plates using a Multidrop Combi Dispenser (Thermo Scientific). The assay plates were incubated for 4-5 hr at 37C to allow cell attachment to the well bottom, followed by the transfer of 23 nL compound or DMSO vehicle by a pintool work station (Kalypsys, San Diego, CA). After the assay plates were incubated overnight at 37C and 5% CO2, fluorescence intensities in the assay plates were measured by an Envision (PerkinElmer, Shelton, CT) plate reader using three labels for measuring blue, green and red fluorescence at […] 460, 535 and 590nm respectively.", "values": [{"smiles": "Nc1cc2c3c(c1)C(c1ccccc1)=N[C@@H](NC(=O)c1cccnc1)C(=O)N3CC2", "fluorescence, % of fluorescein": "0.0188%"}, {"smiles": "O=C(O)c1cccc(Cl)c1", "fluorescence, % of fluorescein": "-0.0606%"}, {"smiles": "ClC(Cl)Br", "fluorescence, % of fluorescein": "0.0309%"}, {"smiles": "C=C(C)[C@@H]1CC=C(C=O)CC1", "fluorescence, % of fluorescein": "0.149%"}, {"smiles": "CC(C)CC(N(C)C)C1(c2ccc(Cl)cc2)CCC1", "note": "(stereo not given)", "fluorescence, % of fluorescein": "-0.0112% [at 46 µM]"}, {"smiles": "CCOC(=O)CP(=O)(OCC)OCC", "fluorescence, % of fluorescein": "-0.0079%"}, {"smiles": "CCOP(=S)(OCC)SCSc1ccc(Cl)cc1", "outcome": "inactive"}, {"smiles": "CCCSC(=O)N(CCC)CCC", "fluorescence, % of fluorescein": "-0.0369%"}, {"smiles": "CCS(=O)(=O)CCSP(=O)(OC)OC", "fluorescence, % of fluorescein": "0.0458%"}, {"smiles": "COc1cc2c(cc1OC)[C@@]13CCN4CC5=CCO[C@H]6CC(=O)N2[C@H]1[C@H]6[C@H]5C[C@H]43", "outcome": "inactive"}, {"smiles": "CN1CCN(C(=O)O[C@H]2c3nccnc3C(=O)N2c2ccc(Cl)cn2)CC1", "fluorescence, % of fluorescein": "0.0861% [at 46 µM]"}, {"smiles": "N#CC(Cl)(Cl)Cl", "fluorescence, % of fluorescein": "0.0339%"}, {"smiles": "CC(C)CP(=S)(S)CC(C)C", "fluorescence, % of fluorescein": "-0.0398%"}, {"smiles": "CCOC(=O)NC(=S)Nc1ccccc1NC(=S)NC(=O)OCC", "fluorescence, % of fluorescein": "-0.0241%"}, {"smiles": "C[N+](C)=CCl", "fluorescence, % of fluorescein": "0.017%"}, {"smiles": "O=CNC(N1CCN(C(NC=O)C(Cl)(Cl)Cl)CC1)C(Cl)(Cl)Cl", "note": "(stereo not given)", "fluorescence, % of fluorescein": "0.192%"}, {"smiles": "O=[N+]([O-])c1cccc(O)c1", "fluorescence, % of fluorescein": "-0.0314%"}, {"smiles": "NC(=O)c1cc([N+](=O)[O-])cc([N+](=O)[O-])c1", "fluorescence, % of fluorescein": "-0.0078% [at 46 µM]"}, {"smiles": "CN(N=O)C(N)=O", "fluorescence, % of fluorescein": "-0.0213%"}, {"smiles": "Cc1ncsc1CCCl", "fluorescence, % of fluorescein": "0.0414% [at 46 µM]"}, {"smiles": "CCCCOC(=O)[C@@H](C)Oc1ccc(Oc2ccc(C#N)cc2F)cc1", "fluorescence, % of fluorescein": "0.0409%"}, {"smiles": "OC(c1ccc(F)cc1)(c1cncnc1)c1ccccc1Cl", "note": "(stereo not given)", "fluorescence, % of fluorescein": "-0.0186%"}, {"smiles": "CCSC(=O)N(CC)C1CCCCC1", "fluorescence, % of fluorescein": "-0.152%"}, {"smiles": "O=C(O)c1ccc2[nH]cc(CCCCN3CC=C(c4ccccc4)CC3)c2c1", "fluorescence, % of fluorescein": "-0.014% [at 46 µM]"}, {"smiles": "CC(C)NCC(O)c1ccc(N)c(C#N)c1", "note": "(stereo not given)", "fluorescence, % of fluorescein": "0.0727% [at 46 µM]"}, {"smiles": "O=C(Cc1ccccc1)OCc1ccccc1", "fluorescence, % of fluorescein": "-0.0154%"}, {"smiles": "CCS(=O)(=O)C(C)(C)S(=O)(=O)CC", "fluorescence, % of fluorescein": "0.0081% [at 46 µM]"}, {"smiles": "CN1CCC(O)(c2ccc(F)cc2)C(C(=O)c2ccc(F)cc2)C1", "note": "(stereo not given)", "fluorescence, % of fluorescein": "-0.0044% [at 46 µM]"}, {"smiles": "N#CCBr", "fluorescence, % of fluorescein": "-0.0231% [at 95.7 µM]"}, {"smiles": "O=C1OC(c2ccc(O)c(S(=O)(=O)O)c2)(c2ccc(O)c(S(=O)(=O)O)c2)c2c(Br)c(Br)c(Br)c(Br)c21", "fluorescence, % of fluorescein": "0.0756% [at 46 µM]"}, {"smiles": "COc1cc(OC)nc(Oc2cccc(Oc3nc(OC)cc(OC)n3)c2C(=O)O)n1", "fluorescence, % of fluorescein": "-0.203%"}, {"smiles": "N#CC(CCc1ccc(Cl)cc1)(Cn1cncn1)c1ccccc1", "note": "(stereo not given)", "fluorescence, % of fluorescein": "0.0682%"}, {"smiles": "C(CCOCC1CO1)COCC1CO1", "note": "(stereo not given)", "fluorescence, % of fluorescein": "0.0614%"}, {"smiles": "CCC(C)(C)c1cc(-n2nc3ccccc3n2)c(O)c(C(C)(C)CC)c1", "fluorescence, % of fluorescein": "-0.136% [at 95.7 µM]"}, {"smiles": "CCC(Cl)[N+](=O)[O-]", "note": "(stereo not given)", "fluorescence, % of fluorescein": "-0.0125% [at 95.7 µM]"}, {"smiles": "CCOP(=S)(OCC)Oc1cc(-c2ccccc2)on1", "fluorescence, % of fluorescein": "0.296%"}, {"smiles": "OCCSCSCCO", "fluorescence, % of fluorescein": "0.0054%"}, {"smiles": "O=C1c2ccccc2C(=O)c2ccccc21", "fluorescence, % of fluorescein": "0.0869% [at 46 µM]"}, {"smiles": "CCCCN(CCCCO)N=O", "fluorescence, % of fluorescein": "-0.0565%"}, {"smiles": "C[C@@H]1CN(C2CCC(C#N)(c3ccc(F)cc3)CC2)CC[C@]1(C(=O)O)c1ccccc1", "note": "(stereo not given in full)", "fluorescence, % of fluorescein": "0.0038% [at 18.6 µM]"}]}]}
